Measurements published in PubChem BioAssay (NCI).
The panel holds about 83,000 compounds, 20% with a hit somewhere; the sample as a whole holds those more often.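 Plates (96-well) were seeded with cells, treated with compound at one concentration, and incubated for 48 hours before percent growth was determined.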 A number with no mark means an inactive call. Active and inactive are the calls of the source. The calls were made as follows: active = growth percent below 10; inactive = the rest.

Assays:
Experiment in all cases: NCI-60 one-dose screen, 48 h (100 = growth as untreated, 0 = no growth, -100 = all killed)
Details in all cases: 10 µM unless noted
DU-145 prostate = test system: DU-145 prostate
K-562 leukemia = test system: K-562 leukemia
MALME-3M melanoma = test system: MALME-3M melanoma
MDA-MB-231 breast = test system: MDA-MB-231 breast
RXF 393 renal = test system: RXF 393 renal
SF-268 CNS = test system: SF-268 CNS
SF-295 CNS = test system: SF-295 CNS
SF-539 CNS = test system: SF-539 CNS
UACC-257 melanoma = test system: UACC-257 melanoma
M14 melanoma = test system: M14 melanoma
HCT-15 colon = test system: HCT-15 colon
HT29 colon = test system: HT29 colon
SNB-75 CNS = test system: SNB-75 CNS
SNB-19 CNS = test system: SNB-19 CNS
U251 CNS = test system: U251 CNS
PC-3 prostate = test system: PC-3 prostate
SK-MEL-5 melanoma = test system: SK-MEL-5 melanoma
UACC-62 melanoma = test system: UACC-62 melanoma
LOX IMVI melanoma = test system: LOX IMVI melanoma
SK-MEL-28 melanoma = test system: SK-MEL-28 melanoma

| SMILES | growth (DU-145 prostate) | growth (K-562 leukemia) | growth (MALME-3M melanoma) | growth (MDA-MB-231 breast) | growth (RXF 393 renal) | growth (SF-268 CNS) | growth (SF-295 CNS) | growth (SF-539 CNS) | growth (UACC-257 melanoma) | growth (M14 melanoma) | growth (HCT-15 colon) | growth (HT29 colon) | growth (SNB-75 CNS) | growth (SNB-19 CNS) | growth (U251 CNS) | growth (PC-3 prostate) | growth (SK-MEL-5 melanoma) | growth (UACC-62 melanoma) | growth (LOX IMVI melanoma) | growth (SK-MEL-28 melanoma) |
| --- | --- | --- | --- | --- | --- | --- | --- | --- | --- | --- | --- | --- | --- | --- | --- | --- | --- | --- | --- | --- |
| C#C[C@@]1(O)[C@@H](CO)O[C@@H](n2cc(-c3ccco3)c3c(N)ncnc32)[C@@H]1O | 67.9% | 86.1% | 59.4% | 102% | 80.9% | 83% | 76.9% | 46% | 89.3% | 69.9% | 59.3% | 28.8% | 14.6% | 94.4% | 81.8% | 49.1% | 89% | 80.2% | 65.6% | 93.2% |
| C=C(C)[C@@H]1CC[C@]2(C(=O)OCCOCCOCC[P+](c3ccccc3)(c3ccccc3)c3ccccc3)CC[C@]3(C)[C@H](CC[C@@H]4[C@@]5(C)CC[C@H](C)C(C)(C)[C@@H]5CC[C@]43C)[C@@H]12 | -92.1% (active) | -65.7% (active) | -79.4% (active) | -74% (active) | -85.3% (active) | -74.5% (active) | -87.5% (active) | -90.3% (active) | -88.1% (active) | -77.4% (active) | -86.7% (active) | -81.6% (active) | -90% (active) | -72.2% (active) | -83.5% (active) | -84.9% (active) | -98% (active) | -77.8% (active) | -86.3% (active) | -80% (active) |
| COc1cccc(NC(=O)Nc2ccc(Nc3ncnc4[nH]c(C)c(C)c34)cc2)c1 | 110% | 94.4% | 122% | 108% | 111% | 94% | 95.5% | 69.3% | 98.3% | 106% | 94.1% | 95.5% | 82.2% | 98.5% | 90.3% | 93.9% | 102% | 96.6% | 99.7% | 104% |
| O=C1CCC23OC(C(O)c4ccccc4N12)C1C(Br)=NOC13 (stereo not given) | 107% | 96.3% | 102% | 105% | 114% | 91.9% | 106% | 93.3% | 98.1% | 104% | 97.4% | 106% | 80.8% | 108% | 107% | 99.2% | 111% | 109% | 99.7% | 106% |
| COC(=O)CCc1n(Cc2ccc3ccccc3c2)c2ccccc2[n+]1Cc1ccc2ccccc2c1 | 28% | 9.25% (active) | -34.5% (active) | -39.4% (active) | 23.7% | 12.1% | 13.1% | 16.3% | -28.2% (active) | -25.5% (active) | 79.1% | -25.5% (active) | -8.15% (active) | 16% | 8.5% (active) | 6.6% (active) | -92.9% (active) | -54% (active) | -59.3% (active) | 4.8% (active) |
| COc1cc2nc3c(=O)n(-c4ccc(C#N)cc4)cnn3c(=O)c2cc1OC | 103% | 106% | 87.5% | 103% | 100% | 88.5% | 99.8% | 94.9% | 110% | 94.1% | 100% | 100% | 73.9% | 97.7% | 102% | 98.3% | 96.1% | 95.1% | 95.4% | 99.8% |
| COc1cc(C2CC(c3ccc(Nc4nc(NCCO)nc(NCCO)n4)cc3)=NN2c2cc(Cl)cc(Cl)c2)cc(OC)c1OC (stereo not given) | 12.8% | 2.02% (active) | -66.3% (active) | -19.2% (active) | -42.5% (active) | -33.3% (active) | 6.18% (active) | -61.3% (active) | 13.2% | -14.3% (active) | 16.3% | -47% (active) | -14.6% (active) | 17.4% | -36.2% (active) | -42.1% (active) | -45.8% (active) | 2.21% (active) | -60.2% (active) | -70% (active) |
| Cc1cccc(C)c1NCc1nnc(-c2ccc(O)cc2)o1 | 110% | 126% | 101% | 103% | 108% | 101% | 96.5% | 97.8% | 111% | 98.5% | 97.7% | 106% | 77.8% | 108% | 105% | 95.1% | 101% | 100% | 96.8% | 102% |
| Cc1nccc2c3ccc(OCc4cn(-c5ccc(Br)cc5)nn4)cc3n(CC(C)C)c12 | 76% | 14.8% | 51.1% | 46.9% | 46.1% | 68.4% | 40% | 61.4% | 27.3% | 42.6% | 36.4% | 4.32% (active) | 89.5% | 59.6% | 36.9% | 30.7% | 13.1% | 38.4% | 52.2% | 67.2% |
| N#CC1C(c2ccc(Cl)cc2)=Nc2c(c(-c3ccccc3)nn2-c2ccccc2)C12C(=O)Nc1ccc(Cl)cc12 (stereo not given) | 74% | 19.1% | 70.3% | 41.2% | 28.3% | 39.1% | 28.1% | 43.8% | 53.6% | 34.6% | 20.5% | 22.5% | 45.8% | 24.1% | 18.6% | 11.8% | 46.5% | 48.2% | 43.9% | 52% |
| Nc1c(C(=O)Nc2ccccn2)sc2nc3c(cc12)C(=O)CCC3 | 5.74% (active) | 22.2% | 58.2% | 51.6% | 1.88% (active) | 53.1% | 16.2% | 14.6% | 69.8% | 18.3% | 28.5% | 12.4% | 8.84% (active) | 28.2% | 29.5% | 37.9% | 17.1% | 34.9% | 44.4% | 56.4% |
| CCCCOc1nc2ccc(C)cc2cc1/C=C/C(=O)/C=C/c1ccc2c(c1)OCO2 | 82.8% | 69.1% | 106% | 92.8% | 108% | 75.4% | 105% | 109% | 73.3% | 52.4% | 97.8% | 63.6% | 97.1% | 92.9% | 48.4% | 72.4% | 77.6% | 75.6% | 77.3% | 109% |
| Cc1cc(NC(=O)CNc2nc(Oc3ccc(F)cc3)nc(-c3ccc(F)cc3)n2)ccc1Cl | 112% | 89.5% | 109% | 106% | 92.7% | 100% | 96.9% | 109% | 101% | 104% | 102% | 94% | 87.8% | 100% | 98.4% | 89.1% | 99.1% | 97.5% | 96.1% | 109% |
| C#CCOC(=O)[C@]1(C)CCC[C@]2(C)[C@H]3C[C@H]4C(C(C)C)=C[C@]3(CC[C@H]21)[C@@H]1C(=O)CCC(=O)[C@@H]14 | 102% | 77.2% | 110% | 74.6% | 86% | 99.2% | 83.7% | 84% | 92.3% | 91.9% | 92.6% | 71.1% | 90.3% | 86% | 87.6% | 49.7% | 85.5% | 63.1% | 78.8% | 95.3% |
| COc1cc(C2=NN(C(C)=O)C(c3cccc(Nc4ccnc5cc(C(F)(F)F)ccc45)c3)C2)cc(OC)c1OC (stereo not given) | 55% | 36.8% | 78.9% | 66.1% | 55.3% | 52.6% | 53.8% | 76.6% | 79% | 29.7% | 39.9% | 22.1% | 76.1% | 60.9% | 58.7% | 25% | 27.8% | 69% | 53.2% | 66.5% |
